From PubChem BioAssay (NCI)
This is part of a sample that, as a whole, favours compounds with a hit. Of some 79,000 tested, about 15% had one in any assay. The source made the active and inactive calls. Rule as the data show it: active = growth inhibition above about 70%; inactive = the rest.

Assays:
[1] = NCI Yeast Anticancer Drug Screen. Data for the rad50 strain (AID 155);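 also: 0% = growth of vehicle-only cultures of the same strain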; conditions: S. cerevisiae rad50 strain growth inhibition, active compounds read high
In short: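 Relative growth inhibition (compound vs vehicle) was measured in yeast with a defined repair-gene alteration.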

[2] = NCI Yeast Anticancer Drug Screen. Data for the mec2-1 strain (AID 157); conditions: S. cerevisiae mec2-1 strain, active compounds read high
In short: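 Yeast mec2-1 mutant treated with compound. Readout: growth inhibition vs vehicle controls.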

[3] = NCI Yeast Anticancer Drug Screen. Data for the sgs1 mgt1 strain (AID 161);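 also: 0% = growth of cultures given vehicle only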; conditions: S. cerevisiae sgs1 mgt1 strain, active compounds read high
In short: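 Inhibition of yeast growth, normalised to vehicle-treated controls, is reported for a strain bearing genetic alterations in DNA damage repair.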

[4] = NCI Yeast Anticancer Drug Screen. Data for the cln2 rad14 strain (AID 165);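 also: 0% = growth equal to vehicle treated cultures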; conditions: S. cerevisiae cln2 rad14 strain, active compounds read high
In short: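 cln2 rad14 yeast strain; compound exposure; growth inhibition read vs vehicle controls.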

[5] = NCI Yeast Anticancer Drug Screen. Data for the bub3 strain (AID 167); conditions: S. cerevisiae bub3 mutant strain, active compounds read high
In short: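 Screening used yeast with an engineered genetic alteration affecting cell cycle control. Compound-exposed cultures were compared with vehicle cultures, and reduced growth was taken as inhibition.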

[6] = NCI Yeast Anticancer Drug Screen. Data for the mlh1 rad18 strain (AID 175); conditions: S. cerevisiae mlh1 rad18 strain growth inhibition, active compounds read high
In short: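 Yeast w/ defined DNA-repair lesions; compound exposure; growth vs vehicle controls → % inhibition.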

[7] = at 5.0 µM (retest, dose inferred, filed as 0.5)
[8] = at 50.0 µM (retest, dose inferred, filed as 5.0)

Measured: growth inhibition

Cc1cc(C[P+](c2ccccc2)(c2ccccc2)c2ccccc2)c(C)cc1C[P+](c1ccccc1)(c1ccccc1)c1ccccc1
inactive: [1]; [7] 4% | [1]; [8] 66% | [2]; [7] -9% | [2]; [8] 49% | [3]; [7] 1% | [3]; [8] 61% | [4]; [7] 3% | [4]; [8] 32% | [5]; [7] 3% | [5]; [8] 66% | [6]; [7] 1%
active: [1]; at 50.0 µM 95.1% | [2]; at 50.0 µM 96.7% | [3]; at 50.0 µM 91.6% | [4]; at 50.0 µM 82.5% | [5]; at 50.0 µM 92.1% | [6]; [8] 86% | [6]; at 50.0 µM 94.5%

CCCCc1ccc2nc(C)cc(N=[N+]=[N-])c2c1
active: [1]; [8] 98% | [1]; at 50.0 µM 89.7% | [2]; [8] 90% | [2]; at 50.0 µM 99% | [3]; [8] 96% | [3]; at 50.0 µM 94.8% | [4]; at 50.0 µM 94.7% | [5]; [8] 92% | [5]; at 50.0 µM 97.2% | [6]; [8] 98% | [6]; at 50.0 µM 96.3%
inactive: [1]; [7] 2% | [2]; [7] -14% | [3]; [7] -6% | [4]; [7] -14% | [4]; [8] 48% | [5]; [7] -9% | [6]; [7] -2%

O=C(Nc1ccc(Cl)cc1Cl)C1C(=O)OC2(CCCCC2)OC1=O
active: [1]; [8] 96% | [1]; at 50.0 µM 84.5% | [2]; [8] 98% | [2]; at 50.0 µM 89.8% | [3]; [8] 97% | [4]; [8] 98% | [5]; [8] 98% | [6]; [8] 97% | [6]; at 50.0 µM 87.2%
inactive: [1]; [7] 24% | [2]; [7] 38% | [3]; [7] 30% | [3]; at 50.0 µM 55.6% | [4]; [7] 37% | [4]; at 50.0 µM 62.8% | [5]; [7] 45% | [5]; at 50.0 µM 62.3% | [6]; [7] 37%

CN(C)c1ccccc1CC(c1c[nH]c2ccccc12)c1c[nH]c2ccccc12
active: [1]; [7] 82% | [1]; [8] 90% | [1]; at 50.0 µM 84.8% | [2]; [7] 73% | [2]; [8] 93% | [2]; at 50.0 µM 89.5% | [3]; [8] 91% | [3]; at 50.0 µM 87.6% | [4]; [8] 94% | [4]; at 50.0 µM 86.2% | [5]; [8] 91% | [5]; at 50.0 µM 85.2% | [6]; [7] 92% | [6]; [8] 87% | [6]; at 50.0 µM 82%
inactive: [3]; [7] 67% | [4]; [7] 50% | [5]; [7] 66%

NC(c1ccccc1)P(=O)(OCc1ccc([N+](=O)[O-])cc1)OCc1ccc([N+](=O)[O-])cc1 (stereo not given)
active: [3]; at 50.0 µM 72.3%
inactive: [1]; [7] 15% | [1]; [8] 15% | [1]; at 50.0 µM 57.2% | [2]; [7] -4% | [2]; [8] -4% | [2]; at 50.0 µM 33.6% | [3]; [7] -3% | [3]; [8] -3% | [4]; [7] 11% | [4]; [8] 11% | [4]; at 50.0 µM 35.6% | [5]; [7] 6% | [5]; [8] 6% | [5]; at 50.0 µM 36.9% | [6]; [7] 14% | [6]; [8] 14% | [6]; at 50.0 µM 33.4%

C/C(=C/CC1CCC2C3=CCC4CC(O)CCC4(C)C3CCC12C)C(C)C(C)C (stereo not given)
inactive: [1]; [7] 17% | [2]; [7] -4% | [3]; [7] 2% | [3]; [8] 66% | [3]; at 50.0 µM 59.1% | [4]; [7] 0% | [4]; [8] 69% | [5]; [7] -2% | [5]; at 50.0 µM 64.8% | [6]; [7] 13%
active: [1]; [8] 97% | [1]; at 50.0 µM 98% | [2]; [8] 86% | [2]; at 50.0 µM 74.3% | [4]; at 50.0 µM 81.5% | [5]; [8] 97% | [6]; [8] 89% | [6]; at 50.0 µM 97.3%

CC(CCl)OC(=O)Nc1cccc(C(F)(F)F)c1 (stereo not given)
inactive: [1]; [7] 55% | [2]; [7] 40% | [2]; [8] 50% | [2]; at 50.0 µM 31.5% | [3]; [7] 42% | [4]; [7] 41% | [4]; [8] 51% | [4]; at 50.0 µM 62% | [5]; [7] 37% | [6]; [7] 55%
active: [1]; [8] 82% | [1]; at 50.0 µM 73.1% | [3]; [8] 70% | [3]; at 50.0 µM 83% | [5]; [8] 77% | [5]; at 50.0 µM 74.8% | [6]; [8] 87% | [6]; at 50.0 µM 73%

COC(=O)C1(C)CCCC2(C)C3CCC4CC3(C=C4CO)CCC12 (stereo not given)
inactive: [1]; [7] 32% | [1]; at 50.0 µM 53% | [2]; [7] 24% | [2]; at 50.0 µM 43.1% | [3]; [7] 35% | [4]; [7] 36% | [5]; [7] 24% | [6]; [7] 41% | [6]; at 50.0 µM 50.4%
active: [1]; [8] 96% | [2]; [8] 98% | [3]; [8] 99% | [3]; at 50.0 µM 86.5% | [4]; [8] 91% | [4]; at 50.0 µM 73.5% | [5]; [8] 98% | [5]; at 50.0 µM 80.7% | [6]; [8] 98%

Cc1cc(N(CCC#N)CCC#N)ccc1/C(Sc1ccccc1)=C(\NC(=O)/C=C/c1ccccc1)C(=O)Sc1ccccc1
inactive: [1]; [7] 28% | [1]; [8] 28% | [2]; [7] 21% | [2]; [8] 21% | [3]; [7] 25% | [3]; [8] 25% | [4]; [7] 17% | [4]; [8] 17% | [4]; at 50.0 µM 64.5% | [5]; [7] 21% | [5]; [8] 21% | [6]; [7] 24% | [6]; [8] 24%
active: [1]; at 50.0 µM 86.6% | [2]; at 50.0 µM 90% | [3]; at 50.0 µM 90.9% | [5]; at 50.0 µM 87.2% | [6]; at 50.0 µM 75.1%

Cc1nc2ccc(NCCN(C)C)c3c(=O)c4cc(O)ccc4n1c23
inactive: [1]; [7] 25% | [1]; [8] 63% | [1]; at 50.0 µM -20.4% | [2]; [7] -3% | [2]; [8] 12% | [2]; at 50.0 µM 20.4% | [3]; [7] -4% | [3]; [8] 16% | [3]; at 50.0 µM -4.45% | [4]; [7] 3% | [4]; [8] 16% | [4]; at 50.0 µM 11.2% | [5]; [7] 13% | [5]; [8] 13% | [5]; at 50.0 µM 1.4% | [6]; [7] -3% | [6]; [8] 20% | [6]; at 50.0 µM 61.4%
